Results on 25 molecules are retold here after PubChem BioAssay AID651636 (Sanford-Burnham Center for Chemical Genomics, 2012).

The campaign covered roughly 360,000 compounds. About 3,000 (0.83%) were called active. Only a selection was taken, and actives are over-represented in it overall. A number with no mark means an inactive call. Cut-off read from the data, not from the text of the source: active = inhibition above about 38%; inactive = the rest.

Sequence of G-protein coupled receptor 183 (Homo sapiens) (P32249 whole entry, looked up, the tested form may be a part): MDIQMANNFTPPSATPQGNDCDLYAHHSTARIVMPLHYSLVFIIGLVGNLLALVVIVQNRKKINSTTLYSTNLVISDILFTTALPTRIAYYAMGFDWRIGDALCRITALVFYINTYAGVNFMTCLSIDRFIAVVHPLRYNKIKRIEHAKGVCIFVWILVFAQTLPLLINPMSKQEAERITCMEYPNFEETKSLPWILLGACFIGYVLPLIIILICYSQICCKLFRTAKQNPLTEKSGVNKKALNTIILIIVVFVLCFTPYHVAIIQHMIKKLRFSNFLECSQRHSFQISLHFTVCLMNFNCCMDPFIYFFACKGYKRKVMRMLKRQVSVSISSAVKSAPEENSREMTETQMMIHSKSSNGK

The assay addresses G-protein coupled receptor 183 (Homo sapiens) (UniProt P32249). The experiment in a line: blockers of oxysterol-driven EBI2 arrestin signaling – cell-based, luminescence, 7a,25-OHC stimulation, uHTS, primary screen (AID 651636).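 Note: enzyme fragment complementation signal reports receptor beta-arrestin coupling in cells; 0% = agonist plus DMSO wells and 100% = wells without agonist.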 The settings on record: EBI2 beta-arrestin recruitment, 7a,25-OHC stimulated, at 5 µM, hits give high values.
For orientation: inhibition means the change of the read-out against control, counted positive when it falls. On to `CC(=O)OC1C2(CC3N4C(=O)C5(CO)SSC4(CC31O)C(=O)N5C)OC(C)C(C)(C)C2=O` (stereo not given), for which the inhibition is 94.4% (active).
`CC(c1ccccc1)(c1ccccc1)c1ccncc1`: the inhibition is 11.4%.
In the case of `CC(=O)Nc1ccccc1C(=O)OCC(=O)c1cccc2ccccc12`, the inhibition is 12.7%.
On to `COC(=O)C1=C(c2cccc(OCc3ccccc3)c2)C[C@@H]2CC[C@H]1N2C(=O)NCc1ccc(Br)cc1`, for which the inhibition was 19%.
The figure for `Cc1cc(C)c2c(c1)NP(=S)(c1ccccc1)N2` (stereo not given) is 11.1%.
To `CCc1ccc(OCC(=O)N2CCN(CC(=O)Nc3ccccc3Cl)CC2)cc1` belongs 73.1% (active).
As to `CCOP(=S)(OCC)C(O)CCCCCn1c(=O)c(F)cn(C2CCCO2)c1=O` (stereo not given), the inhibition was -1.97%.
`CCC(=O)c1ccc(OCC(=O)N2CCN(CC(=O)Nc3ccc(C)cc3)CC2)cc1`: the inhibition was 6.66%.
For `CN(c1ccccc1)c1ccc([N+](=O)[O-])c2nonc12`, the inhibition is 1.86%.
Regarding `CC(C)(C)[C@]1(O)C[C@@H]2OC(=O)C[C@@]23C(=O)O[C@@H]2OC(=O)[C@H](O)[C@]213`, the inhibition was -2.99%.
In the case of `COC(=O)C1=C(c2ccc(OCc3ccccc3)cc2)C[C@@H]2CC[C@H]1N2C(=O)NCc1ccc(Cl)cc1`, the inhibition is 22.1%.
Take `COc1cccc(C(=O)N2C[C@H]3C[C@@H](C2)c2cccc(=O)n2C3)c1`: the inhibition is -6.08%.
To `O=C(CCC(=O)N1C[C@H]2C[C@@H](C1)c1cccc(=O)n1C2)NCc1ccccc1C(F)(F)F` belongs -0.966%.
With `CN(C)c1nc(N(C)C)nc(N(C#N)CCCl)n1`, the inhibition is 2.53%.
With `CC(C)c1ccc(OCC(=O)N2CCCN(C)CC2)cc1`, the inhibition is 2.02%.
To `COC(=O)C1=C(c2ccc(OCc3ccccc3)cc2)C[C@@H]2CC[C@H]1N2C(=O)NCc1cccc(F)c1` belongs 64.5% (active); to `CC[N+](CC)(CC)CCCCCCCCCC[N+](CC)(CC)CC`, 2.47%; to `O=C(CN1CCCCC1)Nc1ccc(Br)cc1C(=O)c1ccccc1Cl`, -11.6%.
For the molecule `O=C(Cc1ccccc1[N+](=O)[O-])N1CCN(Cc2ccc3c(c2)OCO3)CC1`, the inhibition was 5.95%.
With `COC(=O)C1=C(c2ccccc2OCc2ccccc2)C[C@@H]2CC[C@H]1N2C(=O)NCc1ccc(OC)cc1`, the inhibition is 26.2%.
The figure for `O=C1NC(=O)N(CCc2ccc(F)cc2)C(=O)/C1=C/C=C/c1ccccc1` is 58.5% (active); for `COc1ccc(NC(=O)c2cn(CCC#N)nc2-c2ccc([N+](=O)[O-])cc2)cc1` it is -6.27%.
Take `O=C(COc1ccc2ccccc2c1)N1CCN(Cc2ccncc2)CC1`: the inhibition was 66.2% (active).
In the case of `C[C@H]1CN([C@@H](C)CO)C(=O)CCCn2nncc2CO[C@H]1CN(C)C(=O)Oc1cccc2ccccc12`, the inhibition was -6.15%.
To `COC(=O)C1=C(c2ccc(F)cc2OCc2ccccc2)C[C@@H]2CC[C@H]1N2C(=O)NCc1ccc(OC)c(OC)c1` belongs 9.54%.
